Experimental findings from PubChem BioAssay AID652020 (National Center for Advancing Translational Sciences (NCATS), 2013) are described below.

Some of the results follow. Results filed as inconclusive are left out. The source made the active and inactive calls. Calls come from the whole dose curve; as a rule, active = well fitted curve in the direction sought with a large enough effect; inconclusive = small, poorly fitted or top-dose-only effect, or another doubt; inactive = no such curve, though single readings can be large or run the other way.

The target in the experiment is Glutathione reductase, mitochondrial (Homo sapiens) (UniProt P00390). Description: qHTS Assay for Inhibitors of Mammalian Selenoprotein Thioredoxin Reductase 1 (TrxR1): Counterassay in Glutathione Reductase (GR). An excerpt:
The selenoprotein thioredoxin reductase (TrxR; EC 1.8.1.9) is a FAD containing homodimeric pyridine nucleotide-disulfide oxidoreductase with many cellular roles. Together with NADPH and its prime substrate thioredoxin (Trx), the enzyme forms the core of the Trx system. The mammalian Trx system exerts a wide spectrum of functions including redox regulation, antioxidant defense, regulation of transcription factors as well as support of cell growth and replication. Many of these functions involve the reduction of Trx, which may subsequently reduce a number of different substrates including ribonucleotide reductase, peroxiredoxins or NFkB. Mammalian TrxR itself also has a broad substrate specificity, reducing both protein and non-protein substrates, including low molecular weight compounds such as dehydroascorbate, lipoic acid, ubiquinone, and juglone. […]
Three microliters of reagents (100 microM NADPH and 60 nM hGR or 100 microM NADPH as no-enzyme control) was dispensed into 1,536-well black clear-bottomed plates (Buffer: 0.1 M potassium phosphate, pH 7.4/10 mM EDTA, 0.01 % Tween-20). […] The plate was transferred to a ViewLux high-throughput CCD imager (Perkin-Elmer, Wellesley, MA) where kinetic measurements (one read per 5 min for 6 reads, total time 25 min) of the TNB absorbance was acquired using a 405 excitation filter.
(In general: In qHTS, concentration-response curves come from the screen itself.)

Glutathione reductase, mitochondrial (Homo sapiens), sequence (P00390 whole entry, looked up): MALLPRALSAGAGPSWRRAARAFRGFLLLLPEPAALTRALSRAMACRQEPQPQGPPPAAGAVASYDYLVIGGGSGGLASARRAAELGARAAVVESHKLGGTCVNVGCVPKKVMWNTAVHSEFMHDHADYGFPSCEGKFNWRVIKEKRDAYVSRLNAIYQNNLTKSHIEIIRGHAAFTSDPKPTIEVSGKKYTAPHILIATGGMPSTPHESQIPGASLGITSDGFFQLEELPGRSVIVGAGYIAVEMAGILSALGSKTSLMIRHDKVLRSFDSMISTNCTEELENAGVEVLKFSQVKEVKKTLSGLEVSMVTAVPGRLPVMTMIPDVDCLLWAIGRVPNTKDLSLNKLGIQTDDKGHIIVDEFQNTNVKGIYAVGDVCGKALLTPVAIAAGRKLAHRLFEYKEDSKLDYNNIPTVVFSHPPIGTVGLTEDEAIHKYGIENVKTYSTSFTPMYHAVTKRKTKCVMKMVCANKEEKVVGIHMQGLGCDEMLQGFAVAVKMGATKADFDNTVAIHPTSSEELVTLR

For `COc1ccc(-c2nc(CS(=O)CC(=O)N3CCC4(CC3)OCCO4)c(C)o2)cc1` (stereo unspecified), the result was inactive.
